In PubChem BioAssay (Tox21):
“And” between values parts separate entries of the source, which are not always exact repeats. Equal entries are not always repeated. Records with an inconclusive call do not appear. Entries that show only a call come without a potency. Some structures have more than one record in an assay (separate samples or runs), and their calls can disagree. The source made the active and inactive calls. Calls come from the whole dose curve; as a rule, active = well fitted cell-killing curve with a large enough effect in the repeat runs (not every such curve was filed as active); inconclusive = weak or mixed curves, or effect the other way; inactive = no such curve, though single readings can be large or run the other way.

experiment: qHTS assay to identify small molecule antagonists of the estrogen related receptor signaling pathway with the pleiotropic PPARgamma coactivator (PGC) from Tox21 10K library - cell viability counter screen (AID 1224840); conditions: PGC/ERR reporter cells viability, CellTiter-Fluor, 17.5 h; series mostly up to 92.4 µM; note: nearly all actives have a fitted effect of over 40% in size
Text: National Center for Advancing Translational Sciences [NCATS]
NIH Chemical Genomics Center [NCGC]
U.S. Environmental Protection Agency [EPA]
National Institutes of Environmental Health Sciences [NIEHS]
National Toxicology Program [NTP]
U.S. Food and Drug Administration [FDA]
Estrogen related receptors (ERRs), the first orphan nuclear receptors discovered, play an important role in the control of cellular energy metabolism. ERRs are required for high-energy production in response to the environmental challenges. The pleiotropic PPARgamma coactivator (PGC) is a major partner of ERR and a key regulator in energy homeostasis. Together they have been implicated in the etiology of metabolic disorders such as Type 2 diabetes and metabolic syndrome. ERR-alpha was also identified as an adverse marker for breast cancer progression; ERR-alpha-positive tumors have a poor prognosis. To screen and to identify environmental compounds that perturb the ERR and PGC/ERR signaling pathways could provide valuable information for potential therapeutic or preventive measures in the treatment of metabolic disease. To differentiate true PGC/ERR antagonists or agonist from cytotoxic substances, the assay is multiplexed with cell viability assay.
Tox21 Assay Protocol Summary:
The PGC/ERR cells were dispensed at 2,000 cells/5 ul/well in 1536-well white plates using a Multidrop dispenser. After the assay plates were incubated at a 37 C/5% CO2 incubator for 6 hours, 23 nL of compounds dissolved in DMSO, positive and negative controls or DMSO only was transferred to the assay plate by a pin tool. The plates were incubated at 37 C for 17.5 hours. 1 ul/well of CellTiter-Fluor reagent was added into the assay plates using a Flying Reagent Dispenser. After 30-minute incubation at 37 C/5% CO2, the fluorescence intensity in the plates was measured using a ViewLux plate reader.
Potency is the fitted concentration of half-maximal effect.

SMILES | Potency
O=C(O)c1ccccc1Nc1cccc(C(F)(F)F)c1 | inactive
NC=O | inactive
COc1ccccc1/C=C/C=O | inactive
O=C(Nc1ccc([N+](=O)[O-])cc1Cl)c1cc(Cl)ccc1O | 2.73 µM (active)
OC(CCl)CCl | inactive
C[C@]12CC[C@H]3[C@@H](CCC4=CC(=O)CC[C@@]43C)[C@@H]1CC[C@@H]2C(=O)CO | inactive
CN1C(C(=O)Nc2ccccn2)=C(O)c2ccccc2S1(=O)=O | inactive
O=C(OCc1ccccc1)c1ccccc1O | inactive
CC(C(=O)O)c1cccc(C(=O)c2ccccc2)c1 (stereo not given) | inactive
Cn1cnc([N+](=O)[O-])c1Sc1ncnc2nc[nH]c12 | inactive
CCOCCOCCO | inactive
CC(=O)Oc1ccccc1C(=O)Nc1ncc([N+](=O)[O-])s1 | 15.7 µM (active) and 23.7 µM (active)
Cc1[nH]c(=O)c(C#N)cc1-c1ccncc1 | inactive
C=C(C)C(=O)OCCOC(=O)C(=C)C | inactive
CNCCCC12CCC(c3ccccc31)c1ccccc12 | 48.6 µM (active) and inactive
CN(C)C(=N)N=C(N)N | inactive
O=C(c1ccccc1)c1ccc(O)cc1O | inactive
CCC(C)CO (stereo not given) | inactive
OC[C@H]1O[C@@H]2O[C@H]3[C@H](O)[C@@H](O)[C@@H](O[C@H]4[C@H](O)[C@@H](O)[C@@H](O[C@H]5[C@H](O)[C@@H](O)[C@@H](O[C@H]6[C@H](O)[C@@H](O)[C@@H](O[C@H]7[C@H](O)[C@@H](O)[C@@H](O[C@H]8[C@H](O)[C@@H](O)[C@@H](O[C@H]1[C@H](O)[C@H]2O)O[C@@H]8CO)O[C@@H]7CO)O[C@@H]6CO)O[C@@H]5CO)O[C@@H]4CO)O[C@@H]3CO | inactive
c1ccc2cc(Nc3ccc(Nc4ccc5ccccc5c4)cc3)ccc2c1 | inactive

SMILES | Potency
Clc1nc(Cl)c(Cl)c(Cl)c1Cl | inactive
CCCCC(CC)COC(=O)c1ccc(N(C)C)cc1 (stereo not given) | inactive
c1ccc2c(c1)c1cccc3ccc4cccc2c4c31 | inactive
C[C@]12CCC(=O)C=C1CC[C@@H]1[C@@H]2C(=O)C[C@@]2(C)[C@H]1CC[C@]2(O)C(=O)CO | inactive
c1ccc(Nc2ccccc2)cc1 | inactive
CC(C)CC(C)(O)C#CC(C)(O)CC(C)C (stereo not given) | inactive
COC(=O)c1ccccc1 | inactive
COc1cc([C@@H]2c3cc4c(cc3[C@H](O)[C@H]3COC(=O)[C@H]23)OCO4)cc(OC)c1OC | inactive
CCCCNS(=O)(=O)c1ccccc1 | inactive
c1ccc2sc(SSN3CCOCC3)nc2c1 | inactive
Cc1ccc2c(n1)Oc1ccc(C(C)C(=O)OCC(=O)N(C)C)cc1C2 (stereo not given) | inactive
Brc1cc(Oc2cc(Br)c(Br)c(Br)c2Br)c(Br)c(Br)c1Br | inactive
c1ccc2c(c1)Oc1ccccc1S2 | inactive
O=CCc1ccccc1 | inactive
C=C(C)C1CC=C(C)CC1 (stereo not given) | inactive
Cc1cccc(N(C)C(=S)Oc2ccc3ccccc3c2)c1 | inactive
O=C(c1ccccc1)c1ccccc1O | inactive
COc1ccc(C(=O)CC(=O)c2ccc(C(C)(C)C)cc2)cc1 | inactive
O=CCCCC=O | inactive
O=c1oc(=O)c2cc3c(=O)oc(=O)c3cc12 | inactive
